Only some compounds are listed: those with a hit (about 0.62% of all), similar ones and a draw of the others.
BCR signal inh = blocks chronic active B-cell receptor signaling. ABC-DLBCL IkBa-CBG/CBR reporter, luminescence ratio, 4 h. Potency, µM (highest dose often 46.1 µM), for the others: at the top dose activity change, negative = inhibition, most hits filed as inhibitors. 340,000 tested, 0.05% active; active = well fitted inhibition curve with a large enough effect in the signal ratio, with a control signal flat, not every such curve was filed as active; inconclusive = small, poorly fitted or top-dose-only effect, or effect the other way, or a change in a side signal; the % refers to the signal ratio;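 also: plate controls were basal doxycycline-induced cells for no effect and cells given 10 µM MG132 for full effect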
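Doxycycline induced both beetle luciferases in TMD8 lymphoma cells; IKK-driven degradation limits the IkappaBalpha-fused green signal, while red luminescence normalises for cell number and nonspecific effects. Compounds tested up to 46 uM, 4 hrs.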
gsp ag = gsp mutant agonism | 340,000 tested, 0.13% active | gsp mutant cells, cAMP HTRF, 30 min | AID 624287 | Potency, µM (titrated, usually from 76.9 µM), inactives show top-dose activation (cAMP increase), actives largely listed as activators; active = well fitted activation curve with a large enough effect; inconclusive = small, poorly fitted or top-dose-only effect, or another doubt; inactive = no such curve, though single readings can be large or run the other way; cell line not stated here;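 also: phosphodiesterase inhibitor Ro 20-1724 added with compounds to block cAMP breakdown; nearly all actives have a fitted effect of over 60% in size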
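Cells stably selected in G418 were plated at 2000/well, grown 16-24 hr, then given compounds in DMSO with the PDE inhibitor […] (300 uM solution added) for 30 min at 37C; cAMP was read by HTRF.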
S-ASM inh = blocks human secretory acid sphingomyelinase | placental ASM, HMU-PC fluorogenic substrate, 60 min | Potency, µM (doses to about 57.5 µM), without a hit: at the top dose activity change, negative = inhibition, actives largely listed as inhibitors | 340,000 tested, 0.006% active; active = well fitted inhibition curve with a large enough effect; inconclusive = small, poorly fitted or top-dose-only effect; inactive = no such curve, though single readings can be large or run the other way
Target sequence (P17405 47-631 limits assumed): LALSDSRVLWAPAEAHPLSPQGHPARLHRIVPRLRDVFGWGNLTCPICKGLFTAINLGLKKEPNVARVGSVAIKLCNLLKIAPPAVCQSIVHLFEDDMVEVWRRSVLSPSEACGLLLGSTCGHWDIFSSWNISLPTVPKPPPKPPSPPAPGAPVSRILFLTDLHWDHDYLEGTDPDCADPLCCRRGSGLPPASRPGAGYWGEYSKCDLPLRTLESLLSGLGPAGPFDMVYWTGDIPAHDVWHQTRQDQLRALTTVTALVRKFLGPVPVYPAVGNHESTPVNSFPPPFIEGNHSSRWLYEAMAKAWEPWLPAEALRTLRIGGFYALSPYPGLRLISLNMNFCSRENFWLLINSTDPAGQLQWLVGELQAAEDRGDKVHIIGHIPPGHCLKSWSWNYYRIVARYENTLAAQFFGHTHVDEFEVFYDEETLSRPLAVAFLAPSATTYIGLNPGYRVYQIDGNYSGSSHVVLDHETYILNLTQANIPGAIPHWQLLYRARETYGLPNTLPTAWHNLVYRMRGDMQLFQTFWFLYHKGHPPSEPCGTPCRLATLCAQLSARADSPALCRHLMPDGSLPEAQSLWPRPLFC
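Fluorogenic HMU-PC substrate (9 uM final) is turned over by placental ASM in 60 min at 37 C after a 10 min compound preincubation. Reaction ended by alkaline stop (pH 10), with fluorescence read at 386/447 nm.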
MBNL1 CUG block = inhibitors of human MBNL1 binding to CUG repeat RNA; Q9NR56; TR-FRET MBNL1-His/biotin-(CUG)12 binding, 665/545 ratio; Potency, µM (highest dose often 57.5 µM), for inactives: at the top dose activity change, negative = inhibition, actives largely listed as inhibitors; 280,000 tested, 0.036% active; AID 2675; active = well fitted inhibition curve with a large enough effect in the signal ratio, with a control signal flat, not every such curve was filed as active; inconclusive = small, poorly fitted or top-dose-only effect, or effect the other way, or a change in a side signal; inactive = no such curve, though single readings can be large or run the other way; the % refers to the signal ratio; also: % is scaled to controls: 0 for no effect and ±100 for the full control effect
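TR-FRET readout: Ex 340 nm, 665/545 nm emission ratio, normalized to buffer-only (basal) and MBNL1-(CUG)12 controls. Complex of MBNL1-His with Biotin-(CUG)12, compounds 92 nM–58 uM, incubated 60 min at room temperature.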
gsp antag = antagonists of gsp mutant (McCune-Albright syndrome). gsp-mutant cells, cAMP HTRF, 30 min. AID 624288. 340,000 tested, 0.4% active. Potency, µM (series often up to 76.9 µM), inactives show at the highest dose activity change, negative = inhibition, actives largely listed as inhibitors; calls by dose curve; cell line not stated here;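 also: intracellular cAMP measured with PDE inhibitor Ro 20-1724 present during compound exposure; % is scaled to controls: 0 for no effect and ±100 for the full control effect; nearly all actives have a fitted effect of over 65% in size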
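G418-selected cells were plated in DMEM/10% FBS for 16-24 h at 37C, then treated with compounds plus the PDE inhibitor […] (300 uM solution added) for 30 min at 37C. Intracellular cAMP was measured by HTRF after 30 min lysis at room temperature.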
Starred values were filed as active, the others as inactive; i = inactive; ? = inconclusive; . = no result shown; [ ] = another dose, or the depositor's remark. Potency is read from the fitted curve at half-maximal effect.

SMILES | BCR signal inh | gsp ag | S-ASM inh | MBNL1 CUG block | gsp antag
COC(CNS(=O)(=O)c1ccc(S(=O)(=O)NC2CC2)cc1)OC | 3.2% | -4.6% | -2.3% | -1.6% | 16.9%
Cc1ccc(-c2nnc(Nc3ccc4c(c3)OCO4)c3ccccc23)cc1S(N)(=O)=O | ? | -0.8%[15.4 µM] | 0.0% | ? | 28.2µM*
COc1ccc2cc(C(=O)C3CCCN(C(=O)CCc4ccccn4)C3)ccc2c1 (stereo not given) | -11.2% | -12.3%[15.4 µM] | 17.5% | ? | 4.47µM*
Cc1cc2c(cc(C(=O)OCC(=O)NCc3cccs3)n2C(C)C)o1 | 8.2µM* | 9.2% | -8.4% | -5.9% | 5.8%
CCOC(=O)c1c(C)cc2c(CO)n[nH]c(=O)c2c1C | . | 25.2% | . | . | .
OCCN(Cc1ccccc1)c1ncnc2sccc12 | 3.4% | 3.7%[15.4 µM] | 36.7% | -1.6% | -10.7%
CCN1C(=O)S/C(=C/c2cn(C)c3ccccc23)C1=O | ? | -39.2% | 1.5% | . | 9.3%
CC(C)=CC(=O)OCc1csc(CC(=O)Nc2ccccc2C)n1 | 0.0% | 8.0% | 3.8% | 0.5% | -5.5%
CCOc1ccccc1C(=O)Nc1ccc(S(=O)(=O)Nc2nccc(C)n2)cc1 | -0.7% | 6.31µM* | 8.9% | -2.0% | 29.4%
COC(=O)CSc1nc(C)c(C(C)=O)cc1C#N | ? | -41.2% | -2.8% | 13.0% | -6.6%
Cc1sc2ncnc(N3CCC(C(=O)NNC(=O)COc4ccc(Br)cc4)CC3)c2c1C | ? | -16.9%[15.4 µM] | -14.7% | . | 31.6µM*
CCCCOc1ccc(-c2c(C(=O)Nc3ccccc3)c(C)[nH]c(=S)c2C#N)cc1 | 2.0% | 2.51µM* | -6.8% | ? | 14.5%
CS(=O)(=O)N1CCC(C(=O)Nc2cccc(Cl)c2Cl)CC1 | 4.4% | 16.4% | 29.6% | 57.8% | 3.5%
COc1ccc(N=c2oc3c(OC)cccc3cc2C(=O)NCc2ccco2)cc1OC | ? | -55.0% | -7.0% | 3.5% | -5.0%
O=c1oc2cc(O)c(Cl)cc2c2ccccc12 | 1.1% | 2.24µM* | -3.5% | ? | -2.5%
CCCCCCc1cc2cc(-c3cn4c(n3)sc3cc(OC)ccc34)c(=O)oc2cc1O | 3.8% | . | . | . | .
CCCn1nc(C(=O)OCC(=O)c2ccc3c(c2)NC(=O)CO3)c2ccccc2c1=O | -3.0% | -2.0% | -1.2% | 1.9% | 6.31µM*
O=C(c1ccc(Oc2ccccc2)cc1)C1CCCN(C(=O)c2cnccn2)C1 (stereo not given) | 5.0% | 1.9%[15.4 µM] | 3.2% | -0.4% | -15.8%
COc1ccc(OC)c(CN2CCN(C(=O)c3cc(S(=O)(=O)N4CCOCC4)ccc3C)CC2)c1 | . | -13.3% | 7.6% | . | -1.8%
CN(C)c1ccc(N/C=C/C(=O)C(C)(C)C)cc1 | 4.5% | -3.0% | 1.8% | ? | 35.5µM*
CCOC(=O)c1c(C)[nH]c(C(=O)COC(=O)CNS(=O)(=O)c2ccc(C)cc2)c1C | -5.8% | -17.2% | -10.1% | . | 31.6µM*
O=C1S/C(=C\c2cccs2)C(=O)N1c1ccc(O)cc1 | ? | 0.9% | -5.3% | 11.1% | -3.8%
OCCn1c(-c2ccc3c(c2)OCO3)csc1=Nc1ccccc1 | 1.0% | -22.6% | 4.0% | 6.0% | 28.2µM*
COc1ccc(CN2C(=O)c3cccnc3C2=O)cc1S(=O)(=O)N1CCCCC1C (stereo not given) | 1.0% | 7.08µM* | -3.0% | ? | 29.1%
O=C(/C=C/c1ccc(Cl)cc1Cl)NCCSc1ccccc1 | ? | ? | -6.4% | . | 44.7µM*
O=C(NC1CCCC1)C(c1ccncc1)N(C(=O)Cn1nnc(-c2ccccc2F)n1)c1cccc(F)c1 (stereo not given) | -10.0% | -35.1% | -1.8% | -3.9% | 0.1%
CCC(=O)N1CCc2cc(S(=O)(=O)NCCC(=O)NCc3ccccc3OC)ccc21 | 0.6% | 3.4% | -0.2% | -4.2% | -10.4%
O=C(C1=C(O)C(=O)N(Cc2ccco2)C1c1cccnc1)c1cc2ccccc2o1 (stereo not given) | -0.6% | 12.6µM* | -6.6% | 75.5% | 3.9%

High-throughput results: PubChem, National Center for Advancing Translational Sciences (NCATS)
